# T1: CAPN2 513-700 EF-hand_8 (domain begin residue: 513, domain end residue: 700), P17655
# T1 chain: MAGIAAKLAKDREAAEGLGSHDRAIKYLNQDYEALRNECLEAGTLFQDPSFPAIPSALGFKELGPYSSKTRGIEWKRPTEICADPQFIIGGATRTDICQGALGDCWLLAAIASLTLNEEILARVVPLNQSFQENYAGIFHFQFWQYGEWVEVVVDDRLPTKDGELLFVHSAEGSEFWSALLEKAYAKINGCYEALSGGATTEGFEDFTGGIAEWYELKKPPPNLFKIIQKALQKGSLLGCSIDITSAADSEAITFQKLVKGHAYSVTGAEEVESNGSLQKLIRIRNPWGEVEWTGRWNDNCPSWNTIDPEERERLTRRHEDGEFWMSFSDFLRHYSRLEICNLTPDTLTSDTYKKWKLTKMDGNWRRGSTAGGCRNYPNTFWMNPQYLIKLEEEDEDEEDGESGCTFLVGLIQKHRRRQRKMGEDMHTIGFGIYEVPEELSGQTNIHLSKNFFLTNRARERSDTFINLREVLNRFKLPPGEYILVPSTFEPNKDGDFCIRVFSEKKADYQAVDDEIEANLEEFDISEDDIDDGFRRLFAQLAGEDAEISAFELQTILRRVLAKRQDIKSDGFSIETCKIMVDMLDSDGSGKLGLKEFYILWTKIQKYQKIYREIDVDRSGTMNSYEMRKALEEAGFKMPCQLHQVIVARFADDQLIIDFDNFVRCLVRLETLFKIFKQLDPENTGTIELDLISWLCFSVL
# T2: ARFGEF2 639-829 Sec7 (domain begin residue: 639, domain end residue: 829), Q9Y6D5
# T2 chain: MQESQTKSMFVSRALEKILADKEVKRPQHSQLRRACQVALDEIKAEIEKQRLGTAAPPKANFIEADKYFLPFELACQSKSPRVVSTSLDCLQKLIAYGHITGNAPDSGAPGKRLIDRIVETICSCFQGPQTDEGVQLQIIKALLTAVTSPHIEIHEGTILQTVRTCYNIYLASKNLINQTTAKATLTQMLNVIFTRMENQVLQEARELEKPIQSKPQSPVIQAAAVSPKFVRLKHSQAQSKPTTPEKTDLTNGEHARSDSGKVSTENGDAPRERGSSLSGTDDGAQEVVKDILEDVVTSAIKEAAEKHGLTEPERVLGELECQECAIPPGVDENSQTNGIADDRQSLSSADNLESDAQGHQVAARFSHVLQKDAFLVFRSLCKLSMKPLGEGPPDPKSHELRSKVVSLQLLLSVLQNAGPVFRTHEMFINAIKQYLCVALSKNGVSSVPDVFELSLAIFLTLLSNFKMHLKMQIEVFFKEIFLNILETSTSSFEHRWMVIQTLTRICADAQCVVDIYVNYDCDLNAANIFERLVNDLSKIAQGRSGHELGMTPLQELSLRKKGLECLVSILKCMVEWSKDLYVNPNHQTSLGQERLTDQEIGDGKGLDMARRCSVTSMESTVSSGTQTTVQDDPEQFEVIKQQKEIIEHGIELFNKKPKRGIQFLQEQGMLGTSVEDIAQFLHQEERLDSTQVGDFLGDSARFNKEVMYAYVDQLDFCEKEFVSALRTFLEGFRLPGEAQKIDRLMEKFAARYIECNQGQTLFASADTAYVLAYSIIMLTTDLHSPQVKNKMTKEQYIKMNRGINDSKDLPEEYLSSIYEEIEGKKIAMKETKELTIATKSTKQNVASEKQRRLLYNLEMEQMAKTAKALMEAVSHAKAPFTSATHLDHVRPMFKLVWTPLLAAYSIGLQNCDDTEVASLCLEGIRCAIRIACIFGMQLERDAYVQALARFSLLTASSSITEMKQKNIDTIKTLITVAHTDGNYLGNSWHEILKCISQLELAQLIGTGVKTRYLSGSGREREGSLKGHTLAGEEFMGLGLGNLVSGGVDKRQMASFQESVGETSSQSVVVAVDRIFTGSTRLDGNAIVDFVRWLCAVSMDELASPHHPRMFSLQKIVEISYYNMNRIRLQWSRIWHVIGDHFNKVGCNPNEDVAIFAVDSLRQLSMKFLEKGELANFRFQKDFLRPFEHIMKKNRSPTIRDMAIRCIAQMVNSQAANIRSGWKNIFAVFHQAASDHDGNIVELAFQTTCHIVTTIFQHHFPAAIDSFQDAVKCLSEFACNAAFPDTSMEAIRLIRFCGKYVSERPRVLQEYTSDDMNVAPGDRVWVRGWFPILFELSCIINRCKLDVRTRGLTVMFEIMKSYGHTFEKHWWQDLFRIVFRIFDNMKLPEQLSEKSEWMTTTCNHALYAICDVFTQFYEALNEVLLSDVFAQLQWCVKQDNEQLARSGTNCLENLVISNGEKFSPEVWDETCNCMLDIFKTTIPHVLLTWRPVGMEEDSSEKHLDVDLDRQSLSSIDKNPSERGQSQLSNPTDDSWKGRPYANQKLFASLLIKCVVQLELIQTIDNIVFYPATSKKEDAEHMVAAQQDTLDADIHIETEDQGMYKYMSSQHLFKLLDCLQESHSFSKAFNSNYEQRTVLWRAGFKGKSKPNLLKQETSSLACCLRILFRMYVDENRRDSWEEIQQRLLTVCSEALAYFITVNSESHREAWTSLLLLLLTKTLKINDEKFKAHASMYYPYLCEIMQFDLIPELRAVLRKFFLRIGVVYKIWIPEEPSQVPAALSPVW
# T3: BTN1A1 285-479 SPRY (domain begin residue: 285, domain end residue: 479), Q13410
# T3 chain: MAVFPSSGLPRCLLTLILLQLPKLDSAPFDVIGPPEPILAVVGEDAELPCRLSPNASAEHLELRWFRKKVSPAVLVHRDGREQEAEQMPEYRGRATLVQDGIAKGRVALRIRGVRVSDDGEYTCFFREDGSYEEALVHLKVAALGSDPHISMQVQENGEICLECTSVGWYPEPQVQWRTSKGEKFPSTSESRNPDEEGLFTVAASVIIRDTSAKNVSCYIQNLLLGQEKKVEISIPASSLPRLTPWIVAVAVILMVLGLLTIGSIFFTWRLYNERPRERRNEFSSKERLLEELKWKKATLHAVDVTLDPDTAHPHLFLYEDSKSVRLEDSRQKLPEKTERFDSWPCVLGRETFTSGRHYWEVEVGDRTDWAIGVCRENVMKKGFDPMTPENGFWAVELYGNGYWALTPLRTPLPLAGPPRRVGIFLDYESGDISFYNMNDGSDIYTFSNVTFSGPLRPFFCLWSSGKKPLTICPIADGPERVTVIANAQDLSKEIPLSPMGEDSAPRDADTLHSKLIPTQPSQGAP
# T4: ARID4A 568-634 Tudor-knot (domain begin residue: 568, domain end residue: 634), P29374
# T4 chain: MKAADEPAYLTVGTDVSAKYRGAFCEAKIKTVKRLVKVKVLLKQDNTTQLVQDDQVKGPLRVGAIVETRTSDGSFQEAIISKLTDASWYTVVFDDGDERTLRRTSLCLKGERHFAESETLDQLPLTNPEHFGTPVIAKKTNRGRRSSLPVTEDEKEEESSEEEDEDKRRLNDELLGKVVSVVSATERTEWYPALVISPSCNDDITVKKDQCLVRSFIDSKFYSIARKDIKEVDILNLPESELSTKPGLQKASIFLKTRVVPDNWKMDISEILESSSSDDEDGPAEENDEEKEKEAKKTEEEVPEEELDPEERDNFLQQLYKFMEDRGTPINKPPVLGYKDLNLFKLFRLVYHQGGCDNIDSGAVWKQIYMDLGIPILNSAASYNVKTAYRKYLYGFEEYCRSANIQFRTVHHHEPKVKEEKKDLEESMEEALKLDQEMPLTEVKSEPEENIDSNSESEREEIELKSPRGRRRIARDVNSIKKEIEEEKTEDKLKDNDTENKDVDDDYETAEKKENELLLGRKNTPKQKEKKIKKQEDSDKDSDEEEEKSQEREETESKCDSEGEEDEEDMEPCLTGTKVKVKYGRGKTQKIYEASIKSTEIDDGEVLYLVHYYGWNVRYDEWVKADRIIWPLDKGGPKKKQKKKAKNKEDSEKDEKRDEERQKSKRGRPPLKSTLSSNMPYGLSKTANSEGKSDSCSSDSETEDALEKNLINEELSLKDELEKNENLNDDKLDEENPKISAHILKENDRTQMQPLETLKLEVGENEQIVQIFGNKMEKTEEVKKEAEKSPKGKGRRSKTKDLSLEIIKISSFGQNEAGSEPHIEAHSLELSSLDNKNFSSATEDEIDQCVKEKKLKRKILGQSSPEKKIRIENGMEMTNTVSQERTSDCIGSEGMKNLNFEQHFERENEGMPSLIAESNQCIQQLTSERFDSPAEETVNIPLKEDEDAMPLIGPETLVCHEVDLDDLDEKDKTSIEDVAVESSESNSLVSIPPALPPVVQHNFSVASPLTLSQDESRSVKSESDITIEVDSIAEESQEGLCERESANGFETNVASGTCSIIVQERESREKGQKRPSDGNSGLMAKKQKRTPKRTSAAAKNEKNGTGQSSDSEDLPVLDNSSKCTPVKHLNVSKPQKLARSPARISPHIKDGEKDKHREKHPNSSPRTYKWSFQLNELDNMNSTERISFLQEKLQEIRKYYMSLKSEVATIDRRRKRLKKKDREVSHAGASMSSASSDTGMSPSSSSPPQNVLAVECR
# T5: CAPNS1 1-268 EF-hand_8+EF-hand_5 (domain begin residue: 1, domain end residue: 268), P04632
# T5 chain: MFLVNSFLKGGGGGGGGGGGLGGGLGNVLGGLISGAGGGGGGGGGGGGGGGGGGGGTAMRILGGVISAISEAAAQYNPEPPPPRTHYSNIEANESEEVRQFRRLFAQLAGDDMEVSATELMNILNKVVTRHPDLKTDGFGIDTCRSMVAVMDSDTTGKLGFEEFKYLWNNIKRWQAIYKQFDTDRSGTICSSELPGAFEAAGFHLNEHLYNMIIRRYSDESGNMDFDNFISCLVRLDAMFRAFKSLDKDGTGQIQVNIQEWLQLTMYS
# T6: ZGPAT 120-268 zf-CCCH+TUDOR (domain begin residue: 120, domain end residue: 268), Q8N5A5
# T6 chain: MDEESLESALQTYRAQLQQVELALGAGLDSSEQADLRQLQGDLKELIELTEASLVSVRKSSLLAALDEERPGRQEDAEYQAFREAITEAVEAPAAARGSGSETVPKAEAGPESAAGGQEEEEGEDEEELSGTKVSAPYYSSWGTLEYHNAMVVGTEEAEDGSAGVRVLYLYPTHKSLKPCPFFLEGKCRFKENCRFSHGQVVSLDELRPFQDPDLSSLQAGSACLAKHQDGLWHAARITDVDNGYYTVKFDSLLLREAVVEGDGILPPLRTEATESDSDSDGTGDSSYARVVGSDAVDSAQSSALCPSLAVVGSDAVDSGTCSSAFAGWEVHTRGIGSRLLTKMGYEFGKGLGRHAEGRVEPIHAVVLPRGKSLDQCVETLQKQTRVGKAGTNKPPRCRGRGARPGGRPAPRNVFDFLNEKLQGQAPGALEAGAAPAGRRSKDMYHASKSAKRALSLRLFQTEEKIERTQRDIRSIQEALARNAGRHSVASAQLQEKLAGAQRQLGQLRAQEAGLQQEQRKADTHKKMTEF
# T7: ALDOA 1-364 Glycolytic (domain begin residue: 1, domain end residue: 364), P04075
# T7 chain: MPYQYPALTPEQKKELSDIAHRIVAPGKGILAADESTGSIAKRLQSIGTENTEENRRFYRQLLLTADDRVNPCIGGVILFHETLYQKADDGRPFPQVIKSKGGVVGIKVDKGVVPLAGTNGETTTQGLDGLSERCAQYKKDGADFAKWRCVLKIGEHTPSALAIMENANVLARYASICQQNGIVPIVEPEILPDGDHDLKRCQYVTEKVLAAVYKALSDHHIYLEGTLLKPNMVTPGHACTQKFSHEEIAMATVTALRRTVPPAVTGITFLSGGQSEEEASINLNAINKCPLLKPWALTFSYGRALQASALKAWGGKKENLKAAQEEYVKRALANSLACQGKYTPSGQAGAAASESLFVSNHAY
# B1: unnamed (peptide)
# chain: WDAFVNDFMHEWSTFK
# B2: unnamed (peptide)
# chain: LTREHVQWDGVMHWIM
# B3: unnamed (peptide)
# chain: FDFWQAREYHMLNMMA
# B4: unnamed (peptide)
# chain: YYWDTILVDNPEWHQL
# B5: unnamed (peptide)
# chain: GLDLDYWTMPGLETLL
# B6: unnamed (peptide)
# chain: VNAHDMLEHWLYQDMI
# B7: unnamed (peptide)
# chain: MLHDGWLMPGMTHSVN
# B8: unnamed (peptide)
# chain: WTYESGEWNWYTEEKT
# Molecular target: T1, CAPN2 513-700 EF-hand_8 (domain begin …
# Assay: phage ELISA signal ratio (GST-PRM binding over GST background); higher = stronger binding of peptide-phage to the PRM
# Protocol: (§1)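 Phage-displayed random hexadecapeptides (Cys-free, flanked by invariant Gly linkers, fused to the M13 P8 major coat protein) were selected over 5 rounds against GST-fused human PRM domains. Individual clones from rounds 4-5 were tested by phage ELISA, and positive clones binding the target but not GST were sequenced. Values are the ELISA signal ratio of target over background (GST); the background signal is given separately.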
row,Binder,phage ELISA signal ratio
1,B1,26.5

# Molecular target: T2, ARFGEF2 639-829 Sec7 (domain begin …
# Assay: as above
# Protocol: as §1
row,Binder,phage ELISA signal ratio
1,B2,16.4

# Molecular target: T3, BTN1A1 285-479 SPRY (domain begin …
# Assay: as above
# Protocol: as §1
row,Binder,phage ELISA signal ratio
1,B3,10.3

# Molecular target: T4, ARID4A 568-634 Tudor-knot (domain begin …
# Assay: as above
# Protocol: as §1
row,Binder,phage ELISA signal ratio
1,B4,4.22
2,B5,8.9
3,B7,8.8

# Molecular target: T5, CAPNS1 1-268 EF-hand_8+EF-hand_5 …
# Assay: as above
# Protocol: as §1
row,Binder,phage ELISA signal ratio
1,B6,28.3

# Molecular target: T6, ZGPAT 120-268 zf-CCCH+TUDOR (domain …
# Assay: as above
# Protocol: as §1
row,Binder,phage ELISA signal ratio
1,B7,4.63

# Molecular target: T7, ALDOA 1-364 Glycolytic (domain begin …
# Assay: as above
# Protocol: as §1
row,Binder,phage ELISA signal ratio
1,B8,23.9

# Reference: the supplement of paper PMC7724964
